{"source": "PubChem BioAssay AID1240", "about": "(Sanford-Burnham Center for Chemical Genomics, 2008)", "note": "Screen size: about 50,000 compounds; about 800 (1.6%) showed an effect of 50% or more. This is one part of a sample in which strong results are shown more often than they occur."}
{"target": "Bcl-2-like protein 10 (Homo sapiens) (UniProt Q9HD36)", "sequence (Q9HD36 whole entry, looked up)": "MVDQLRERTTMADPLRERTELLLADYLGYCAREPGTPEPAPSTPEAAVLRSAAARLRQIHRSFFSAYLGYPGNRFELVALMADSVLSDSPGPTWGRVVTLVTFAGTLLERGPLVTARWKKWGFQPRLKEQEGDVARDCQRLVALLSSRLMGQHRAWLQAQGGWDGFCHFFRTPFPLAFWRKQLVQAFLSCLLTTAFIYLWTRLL", "assay": "TR3 peptide-Bcl-B binding displacers, biochemical primary FP assay, phenotype converters (AID 1240);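 also: 0% = Bcl-B with tracer peptide and DMSO and 100% = tracer peptide lacking Bcl-B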", "conditions": "GST-Bcl-B / FITC-TR3 peptide fluorescence polarization; stronger effect = higher value; compound at 3.75 mg/L", "units": {"displacement": "%"}}
{"smiles": "COc1ccc(C(=O)/C=C/c2ccc(/C=C/C(=O)c3ccc(OC)cc3)cc2)cc1", "displacement": 19.1}
{"smiles": "COc1ccccc1NC(=O)c1ccc(Br)o1", "displacement": 1}
{"smiles": "O=C1c2ccc([N+](=O)[O-])cc2C(=O)C1c1ccc2ccccc2n1", "note": "(configuration not stated)", "displacement": 7.6}
{"smiles": "O=C(C1CCCCC1)N1CCN=C1c1ccccc1", "displacement": -1}
{"smiles": "CCOc1ccccc1C(=O)NCCc1nc2ccccc2[nH]1", "displacement": 4.7}
{"smiles": "CC(=O)Oc1ccc(C(=O)N2c3ccccc3Sc3ccccc32)cc1", "displacement": -7.2}
{"smiles": "N#C/C(=C\\c1cccc(F)c1)c1nc(-c2ccc([N+](=O)[O-])cc2)cs1", "displacement": 8.5}
{"smiles": "Cc1cc(N2C(=O)NC(=O)/C(=C\\c3ccc(N(C)C)o3)C2=O)ccc1Br", "displacement": 153}
{"smiles": "Cc1cc(Cl)ccc1NS(=O)(=O)c1cccc([N+](=O)[O-])c1", "displacement": -1.2}
{"smiles": "O=C(CCCN1C(=O)c2cccc3cccc(c23)C1=O)OC/C=C/c1ccccc1", "displacement": 6.6}
{"smiles": "COC(=O)C1=C(C)N(c2ccccc2F)C(=O)/C1=C\\c1sccc1C", "displacement": 7.8}
{"smiles": "COc1ccc(C(=O)CC(Nc2ccc([N+](=O)[O-])cc2)c2ccc(Cl)cc2)cc1", "note": "(configuration not stated)", "displacement": -4.2}
{"smiles": "CCOC(=O)C1=C(C)N=c2s/c(=C\\c3ccc(C)o3)c(=O)n2C1c1ccc(SC)cc1", "note": "(configuration not stated)", "displacement": 65.3}
{"smiles": "COc1ccc(CCN=CC2=C(O)CC(c3ccccc3)CC2=O)cc1OC", "note": "(configuration not stated)", "displacement": 1.2}
{"smiles": "CCN1C(=O)c2cccc3c(NC(=O)c4ccc(C(=O)c5ccccc5)cc4)ccc1c23", "displacement": 101}
{"smiles": "CC(C)(C)C1(O)CC(C(F)(F)F)=NN1C(=O)COc1ccccc1", "note": "(configuration not stated)", "displacement": -7.4}
{"smiles": "COc1ccc(/C=C2/SC(=O)N(CNc3ccc(Br)cc3C)C2=O)c(OC)c1", "displacement": 31.7}
{"smiles": "COc1ccc(C(=O)Nc2ccc(Br)c(C)c2)c(OC)c1", "displacement": 14.5}
{"smiles": "C=CCSc1nc2ccccc2n1C(=O)C1C(C=C(Cl)Cl)C1(C)C", "note": "(configuration not stated)", "displacement": 7.1}
{"smiles": "COC1C(C)=CC(=O)N1Cc1ccccc1", "note": "(configuration not stated)", "displacement": 4.4}
{"smiles": "CCc1c(C)sc(NC(=O)c2cccs2)c1C(=O)OC", "displacement": 3.3}
{"smiles": "COc1cc(/C=C2/C(=O)NC(=O)N(c3ccccc3C)C2=O)ccc1OCCOc1ccccc1", "displacement": 69.3}
{"smiles": "CCOc1ccc(-c2cc(OCC)c3c(C)oc(C)c3c(=[O+]CC)c2)cc1", "displacement": 2.4}
{"smiles": "Cc1cc(C)cc(CC2CC(=O)N(c3ccc(Br)cc3)C2=O)c1", "note": "(configuration not stated)", "displacement": -8}
{"smiles": "Cc1ccc(OCc2nc(-c3cccnc3)no2)c(Br)c1", "displacement": 10.7}
{"smiles": "CNc1cc([N+](=O)[O-])ccc1N/C=C\\C(=O)c1ccc2ccccc2c1", "displacement": 14.1}
{"smiles": "CCSc1nnc2n(-c3ccc(OC)cc3)c(=O)c3c4c(sc3n12)CCCC4", "displacement": 119}
{"smiles": "O=C(O)CCCC(=O)OCc1ccco1", "displacement": 31.3}
{"smiles": "CC(C)CNC(=O)C(=O)Nc1ccc(Oc2ccccc2)cc1", "displacement": 5.2}
{"smiles": "CN(C)CCOC(=O)C12CCC3CC(CC(C3)C1)C2", "displacement": 11.3}
{"smiles": "O=C(CCCN1C(=O)/C(=C\\c2cccs2)SC1=S)Nc1ccccc1O", "displacement": 10.6}
{"smiles": "Cc1cccc(N/C=C/C(=O)c2ccc(Cl)cc2)c1", "displacement": -2.2}
{"smiles": "CC1=C(C(=O)Nc2ccccc2)C(c2ccccc2Br)NC(=S)N1", "note": "(configuration not stated)", "displacement": -1.9}
{"smiles": "COc1ccc(N2C(=O)NC(=O)/C(=C/c3cccn3-c3cccc([N+](=O)[O-])c3)C2=O)cc1", "displacement": -4}
{"smiles": "COc1ccc(-c2nn(-c3ccccc3)cc2/C=C2\\N=C(c3ccccc3)OC2=O)cc1[N+](=O)[O-]", "displacement": 93.8}
{"smiles": "O=C1OC(/C=C/c2ccccc2)=NC/1=C/c1ccccc1", "displacement": 13.6}
{"smiles": "CC(C)OP(=O)(OC(C)C)C(Nc1ccc(Br)cc1)c1ccc(O)cc1", "note": "(configuration not stated)", "displacement": -13.8}
